# Laboratory results reported in PubChem BioAssay (Tox21).
# Records with an inconclusive call do not appear. Unmarked numbers belong to inactive results. Calls come from the whole dose curve; as a rule, active = well fitted cell-killing curve with a large enough effect in the repeat runs; inconclusive = weak or mixed curves, or effect the other way; inactive = flat fitted curve, though single readings scatter.
# Experiment: qHTS RealTime-Glo MT Cell Viability Assay in HEK293 cells - 0 hour (AID 1224880); note: top concentration of the series differs between compounds; nearly all actives have a fitted effect of over 45% in size
# Conditions: RealTime-Glo luminescence; series mostly up to 76.8 µM; activity change, negative = cytotoxicity: at the top concentration
# Text: U.S. Tox21 Program National Center for Advancing Translational Sciences [NCATS] NIH Chemical Genomics Center [NCGC] U.S. Environmental Protection Agency [EPA] National Institutes of Environmental Health Sciences [NIEHS] National Toxicology Program [NTP] U.S. Food and Drug Administration [FDA] Tox21 Assay Overview: Measure of cell viability is critical in the cell-base assay. Analysis of cell viability is necessary for the characterization of cell responses to cytotoxic drugs and environmental stress. A RealTime-Glo MT Cell Viability Assay to monitor cell viability in real time of continues cell culture during 40 hours of compound treatment was used to screen Tox21 10K library compounds in Hek293 cells. The RealTime-Glo MT Cell Viability Assay is a nonlytic, homogeneous, bioluminescent method to measure cell viability in real time using a simple, plate-based method. The assay involves adding NanoLuc luciferase and a cell-permeant prosubstrate to cells in culture. Viable cells reduce the proprietary prosubstrate to generate a substrate for NanoLuc luciferase. This substrate diffuses from cells into the surrounding culture medium, where it is rapidly used by the NanoLuc Enzyme to produce a luminescent signal. The signal correlates with the number of viable cells, making the assay well suited for cytotoxicity studies.
# Tox21 Assay Protocol Summary: The mixture of Hek293 cell suspension and reagents were dispensed at 600cells/6 ul/well in 1536-well tissue culture treated black solid bottom plates using a Multidrop dispenser. After the assay plates were incubated at a 37 C/5% CO2 incubator for 5 hours, 23 nL of compounds dissolved in DMSO, positive and negative controls was transferred to the assay plate by a pintool work station. The plates were incubated at 37 C for 40 hours. The luminescence intensity were measured at 0h, 8h, 16h, 24h, 32h and 40h time points using ViewLux plate reader during compound treatment.
# % is set by controls: 0 for no effect and ±100 for the full control effect.
row,SMILES,"activity change, negative = cytotoxicity"
1,CC(=O)c1sc(C)nc1C,-0.275%
2,CC(=O)c1ccc2c(c1)Cc1ccccc1-2,10.2%
3,O=Cc1ccc(Cl)c(Cl)c1,-12.7%
4,Cc1[nH]cnc1-c1ccc(Cl)cc1,7.52% [at 35.3 µM]
5,CCOC(=O)c1ccc(OC(=O)CCCCCN=C(N)N)cc1,1.55% [at 35.3 µM]
6,Cc1cccc(C)c1OCC(C)N (stereo not given),0.591% [at 35.3 µM]
7,O=C(NCCN1CCOCC1)c1ccc(Cl)cc1,10.2% [at 35.3 µM]
8,COc1cc2c(cc1OC)C(=O)CC2,0.272% [at 35.3 µM]
9,Cc1nc2n(c(=O)c1CCN1CCC(c3noc4cc(F)ccc34)CC1)CCC[C@H]2O,7.51% [at 15.8 µM]
10,CCCOC(OCCC)OCCC,-1.29%
11,CC(C)OC(=O)CCCCC(=O)OC(C)C,16.3%
12,CC(=O)Nc1cccc(C)c1,-2.37%
13,Cc1ccc2ccc(Cl)cc2n1,11.9% [at 35.3 µM]
14,O=C(Nc1ccc(Cl)c(Cl)c1)C1CC1,-1.65% [at 35.3 µM]
15,CC(C)C(=O)OCc1cccc(OC(=O)[C@@H]2N3C(=O)[C@@H](NC(=O)Cc4ccccc4)[C@H]3SC2(C)C)c1,-2.38% [at 35.3 µM]
16,CCCCNc1ccc(C(=O)OCCN(C)C)cc1,13.5% [at 35.3 µM]
17,N[C@@H](CCC(=O)Nc1ccc([N+](=O)[O-])cc1)C(=O)O,-0.963%
18,CCc1ccc(C=O)cc1,8.62%
19,O=C1c2cccc3c2[C@H](CCC3)CN1[C@@H]1CN2CCC1CC2,1.76% [at 35.3 µM]
20,CC(=O)NCCCCCC(=O)O,-4.22% [at 35.3 µM]

row,SMILES,"activity change, negative = cytotoxicity"
1,CNC(=O)[C@H]1O[C@@H](n2cnc3c(NCc4cc(Cl)ccc4OCc4cc(C)no4)ncnc32)[C@H](O)[C@@H]1N,1.41%
2,O=C(O)c1cc(Cl)cc([N+](=O)[O-])c1Cl,5.18%
3,Nc1ccc([N+](=O)[O-])c(N)c1,-2.22%
4,CC[C@H](C)C(=O)O[C@H]1C[C@H](O)C=C2C=C[C@H](C)[C@H](CC[C@@H](O)C[C@@H](O)CC(=O)O)[C@H]21,-3.47%
5,CCCC/C=C/C=C\C=O,-7.32%
6,CCC(CC)CO,-4.15%
7,CC(C)NCC(O)COc1cccc2[nH]ccc12 (stereo not given),-5.03% [at 35.3 µM]
8,CC1=CCC(C(C)C)=CC1,-1.99%
9,CC/C=C\CC1=C(C)CCC1=O,-1.66%
10,FC(F)(F)c1ccccc1-n1ccnc1,2.62% [at 35.3 µM]
11,CO[C@@H]1[C@@H](OC(N)=O)[C@@H](O)[C@H](Oc2ccc3c(O)c(NC(=O)c4ccc(O)c(CC=C(C)C)c4)c(=O)oc3c2C)OC1(C)C,-0.363% [at 35.3 µM]
12,CCOC(=O)[C@H](CCc1ccccc1)N[C@@H](C)C(=O)N1C(=O)N(C)C[C@H]1C(=O)O,2.87% [at 35.3 µM]
13,CCn1ccc(NS(=O)(=O)c2ccc(N)cc2)nc1=O,6.99% [at 35.3 µM]
14,CC(C)C(=O)OCCc1ccccc1,9.31%
15,CN1C(C)(C)CCCC1(C)C,-0.976% [at 35.3 µM]
16,C=C(C)C1CCC(C)(O)CC1 (stereo not given),-3.79%
17,CCC(C)NC(N)=O (stereo not given),-4.45%
18,CCNC(=O)C1CC(C)CCC1C(C)C (stereo not given),1.3%
19,CCCCCCCCOS(=O)(=O)O,5.53%
20,Nc1ncnc(Nc2ccccc2)n1,-0.123% [at 35.3 µM]
